PubChem BioAssay (NCI)
This is part of a sample that, as a whole, favours compounds with a hit. Of some 79,000 tested, about 15% had one in any assay. A number with no mark means an inactive call. Activity calls are given as the source filed them. Rule as the data show it: active = growth inhibition above about 70%; inactive = the rest.

test: NCI Yeast Anticancer Drug Screen. Data for the wt1 strain (AID 149);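 also: 0% = growth of vehicle-treated wt1 cultures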; conditions: S. cerevisiae wt1 strain (SPY 50644) growth inhibition; at 100.0 µM; hits give high values
Summary of the method: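 Measured: growth of wt1 yeast under compound versus vehicle treatment, reported as inhibition.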

SMILES	growth inhibition
COc1ccc2nc3cccc([N+](=O)[O-])c3c(NCCNCCN(C)C)c2c1	3%
Cc1cccc(/C=N/NC(=S)NC2CCCCC2)n1	6%
COC(=O)C(=O)c1c(-c2ccc(Cl)c(Cl)c2)[nH]c2[nH]n(-c3ccccc3)c(=O)c2c1=O	55%
c1ccc([P+](CCN2Cc3ccccc3C2)(c2ccccc2)c2ccccc2)cc1	95% (active)
Cc1cc(C)c2[s+]snc2c1	26%
CC(C)(Br)C(=O)/C=C/c1ccccc1	17%
Cc1ccc(S(=O)(=O)NC(=O)C2C(=O)CC3(CCCCC3)CC2=O)cc1	83% (active)
NC(=S)N1N=C2c3ccccc3CC[C@H]2[C@@H]1c1ccc(Cl)cc1	90% (active)
O=[N+]([O-])/C=C/c1cc2ccc3ccccc3c2[nH]1	93% (active)
O=C1C(=C2CCCC2)CCC1CN1CCCCC1 (configuration not stated)	89% (active)
OC(CC(O)(C(F)(F)F)C(F)(F)F)c1ccc(C(O)CC(O)(C(F)(F)F)C(F)(F)F)cc1 (configuration not stated)	100% (active)
COc1cc2c(cc1OC)[C@@H](Nc1ccc(C#N)cc1)C1COC(=O)[C@@H]1C2c1cc(OC)c(O)c(OC)c1 (some centres not stated)	79% (active)
O=c1cccccc1[O-].O=c1cccccc1[O-].O=c1cccccc1[O-].[Eu+3]	97% (active)
O=C1c2ccccc2C(=O)c2sc(Nc3ccccc3Cl)nc21	98% (active)
NC(CCCCCCCCCCCCC(N)C(=O)c1ccccc1)C(=O)c1ccccc1 (configuration not stated)	95% (active)
CC1=C(C)C(=O)C2=C(OCCO2)C1=O	17%
c1ccc(-c2cc(C3CO3)c3ccccc3n2)cc1 (configuration not stated)	96% (active)
S=C1C(=Nc2ccccc2)N(c2ccccc2)/C(=N\c2ccccn2)N1c1ccccc1	98% (active)

SMILES	growth inhibition
CCC(OC(C)=O)C1CC(C(C)C)CCC1C (configuration not stated)	44%
CC(C)=CCc1c2c(c(O)c3c(=O)c(-c4ccc(O)c(O)c4)coc13)C=CC(C)(C)O2	89% (active)
O=C(NC(N1CCN(c2cc3c(cc2F)c(=O)c(C(=O)O)cn3C2CC2)CC1)(C(F)(F)F)C(F)(F)F)c1ccccc1	40%
Fc1cc(F)c(F)c(S)c1F	97% (active)
COc1ccc2cc3c4cc5c(cc4cc[n+]3cc2c1OC)OCO5	95% (active)
CCCCCCCCNCCCCCCCC	99% (active)
Nc1cc(Cl)ccc1Nc1ccccc1	94% (active)
O=C(/C(=C/c1ccc(O)cc1)c1ccccc1)c1ccccc1	92% (active)
O=Cc1ccccc1C=O	90% (active)
C1=CCN([B-](c2ccccc2)[C+]2CCCCC2)C=C1	98% (active)
CC/C(=C(\c1ccccc1)c1ccc(OCC[N+](C)(C)C)cc1)c1ccccc1	99% (active)
O=S(=O)(c1cccc(C(F)(F)F)c1)N1c2ccccc2-n2cccc2C1c1cccnc1 (configuration not stated)	89% (active)
Nc1ccc2c(c1)C(=O)c1c(F)cccc1-2	50%
CN(C)/C(=N/C(=S)Nc1ccccc1)SCc1ccccc1	6%
CCN(CC)C(=S)N/N=C(\C)c1ccccc1O	98% (active)
CC(C)OC(=O)NNc1cc(Cl)ccc1Cl	31%
CC(C)CCC[C@@H](C)[C@H]1CC[C@H]2[C@@H]3CC[C@H]4C[C@H](N)CC[C@]4(C)[C@H]3CC[C@]12C	1%
O=C1c2ccccc2-c2ccc(N=Cc3ccccc3)cc21	69%

test: NCI Yeast Anticancer Drug Screen. Data for the rad50EPP+ strain (AID 151);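 also: 0% = growth of vehicle-treated control cultures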; conditions: S. cerevisiae rad50 mutant strain, at 1.2 µM, hits give high values
Summary of the method: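 In this screen, rad50EPP+ yeast were exposed to compounds. Growth inhibition was scored against vehicle-treated controls.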

SMILES	growth inhibition
COc1ccc2nc3cccc([N+](=O)[O-])c3c(NCCNCCN(C)C)c2c1	-4%
Cc1cccc(/C=N/NC(=S)NC2CCCCC2)n1	-8%
COC(=O)C(=O)c1c(-c2ccc(Cl)c(Cl)c2)[nH]c2[nH]n(-c3ccccc3)c(=O)c2c1=O	2%
c1ccc([P+](CCN2Cc3ccccc3C2)(c2ccccc2)c2ccccc2)cc1	-21%
Cc1cc(C)c2[s+]snc2c1	1%
CC(C)(Br)C(=O)/C=C/c1ccccc1	21%
Cc1ccc(S(=O)(=O)NC(=O)C2C(=O)CC3(CCCCC3)CC2=O)cc1	-3%
NC(=S)N1N=C2c3ccccc3CC[C@H]2[C@@H]1c1ccc(Cl)cc1	-14%
O=[N+]([O-])/C=C/c1cc2ccc3ccccc3c2[nH]1	91% (active)
O=C1C(=C2CCCC2)CCC1CN1CCCCC1 (configuration not stated)	28%
OC(CC(O)(C(F)(F)F)C(F)(F)F)c1ccc(C(O)CC(O)(C(F)(F)F)C(F)(F)F)cc1 (configuration not stated)	-2%
COc1cc2c(cc1OC)[C@@H](Nc1ccc(C#N)cc1)C1COC(=O)[C@@H]1C2c1cc(OC)c(O)c(OC)c1 (some centres not stated)	-15%
O=c1cccccc1[O-].O=c1cccccc1[O-].O=c1cccccc1[O-].[Eu+3]	0%
O=C1c2ccccc2C(=O)c2sc(Nc3ccccc3Cl)nc21	-37%
NC(CCCCCCCCCCCCC(N)C(=O)c1ccccc1)C(=O)c1ccccc1 (configuration not stated)	-2%
CC1=C(C)C(=O)C2=C(OCCO2)C1=O	-3%
c1ccc(-c2cc(C3CO3)c3ccccc3n2)cc1 (configuration not stated)	2%
S=C1C(=Nc2ccccc2)N(c2ccccc2)/C(=N\c2ccccn2)N1c1ccccc1	-3%

SMILES	growth inhibition
CCC(OC(C)=O)C1CC(C(C)C)CCC1C (configuration not stated)	0%
CC(C)=CCc1c2c(c(O)c3c(=O)c(-c4ccc(O)c(O)c4)coc13)C=CC(C)(C)O2	-63%
O=C(NC(N1CCN(c2cc3c(cc2F)c(=O)c(C(=O)O)cn3C2CC2)CC1)(C(F)(F)F)C(F)(F)F)c1ccccc1	-2%
Fc1cc(F)c(F)c(S)c1F	-51%
COc1ccc2cc3c4cc5c(cc4cc[n+]3cc2c1OC)OCO5	0%
CCCCCCCCNCCCCCCCC	1%
Nc1cc(Cl)ccc1Nc1ccccc1	-58%
O=C(/C(=C/c1ccc(O)cc1)c1ccccc1)c1ccccc1	-5%
O=Cc1ccccc1C=O	-8%
C1=CCN([B-](c2ccccc2)[C+]2CCCCC2)C=C1	-3%
CC/C(=C(\c1ccccc1)c1ccc(OCC[N+](C)(C)C)cc1)c1ccccc1	3%
O=S(=O)(c1cccc(C(F)(F)F)c1)N1c2ccccc2-n2cccc2C1c1cccnc1 (configuration not stated)	-73%
Nc1ccc2c(c1)C(=O)c1c(F)cccc1-2	5%
CN(C)/C(=N/C(=S)Nc1ccccc1)SCc1ccccc1	0%
CCN(CC)C(=S)N/N=C(\C)c1ccccc1O	9%
CC(C)OC(=O)NNc1cc(Cl)ccc1Cl	20%
CC(C)CCC[C@@H](C)[C@H]1CC[C@H]2[C@@H]3CC[C@H]4C[C@H](N)CC[C@]4(C)[C@H]3CC[C@]12C	0%
O=C1c2ccccc2-c2ccc(N=Cc3ccccc3)cc21	-2%
